Test results published in PubChem BioAssay (NCATS).
Records with an inconclusive call do not appear. Calls of active or inactive are those of the source. Unless noted, calls follow the shape of the dose curve; as a rule, active = well fitted curve in the direction sought with a large enough effect; inconclusive = small, poorly fitted or top-dose-only effect, or another doubt; inactive = no such curve, though single readings can be large; an effect the other way counts as inactive or inconclusive.

Experiments:
[1] = molecular target: Protein phosphatase 1D (Homo sapiens) (UniProt O15297); test: RapidFire Mass Spectrometry qHTS Assay for Modulators of WT P53-Induced Phosphatase 1 (WIP1) (AID 1347424);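 also: amount of dephosphorylated VEPPL-S-QETFS peptide product formed by WIP1; series mostly up to about 63 µM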
Method in brief: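 Mass-spectrometric measurement of dephosphorylated peptide after a 5 min room-temperature reaction of 10 nM WIP1 with 2 uM phosphopeptide, following 1 h compound preincubation in 30 mM MgCl2 buffer.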

[2] = molecular target: Protein phosphatase 1D (Homo sapiens) (UniProt O15297); test: Rhodamine-PBP qHTS Assay for Modulators of WT P53-Induced Phosphatase 1 (WIP1) (AID 1347425)
Method in brief: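 5 nM WIP1 + 10 uM Rh-PBP, 50 mM Tris pH 7.5, 30 mM MgCl2, 1 mM TCEP, 0.1 mM EGTA, BSA; cpds pinned, 1 hr RT; + 10 uM phosphopeptide; fluorescence 1-min reads x 11 min; delta = f1 - f0.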

[3] = Primary qHTS for inhibitors of SARS-S pseudo-typed particle cell entry (AID 1479145; calls by dose curve; also: nearly all actives have a fitted effect of over 45% in size)
[4] = Primary qHTS for Huh7 cytotoxicity: counterscreen for inhibitors of MERS-S pseudotyped particle cell entry (AID 1479147; calls by dose curve)
[5] = Primary qHTS for inhibitors of MERS-S pseudo-typed particle cell entry (AID 1479149; calls by dose curve; also: nearly all actives have a fitted effect of over 60% in size)
[6] = Primary qHTS for Vero E6 cytotoxicity: counterscreen for inhibitors of SARS-S pseudo-typed particle cell entry (AID 1479150; calls by dose curve)
[7] = Validation qHTS assay for inhibitors of Activation Induced Cytidine Deaminase (AID): UDG Counterscreen signal (AID 1347427)
Method in brief: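 Fluorescence at 560 nm excitation, 665 nm emission reports UDG signal after 250 mM NaOH (2x) addition and 30 min. Enzymes (AID 1 uM, UDG 2 U/mL, at 4/3x) preincubated 10 min with compound, then 4 h with 4x 250 nM DJC20/DJC23 substrate at room temperature.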

[8] = molecular target: Single-stranded DNA cytosine deaminase (Homo sapiens) (UniProt Q9GZX7); test: Validation qHTS assay for inhibitors of Activation Induced Cytidine Deaminase (AID): AID signal (AID 1347429)
Method in brief: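 Compounds (final up to 114 uM) preincubated with AID plus UDG; 250 nM DJC20/DJC23 substrate mix (4x stock) added, 4 hr at room temperature, then NaOH, 30 min. Read 1 fluorescence at 540 nm excitation, 590 nm emission.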

Measured: Potency

Sequence of Protein phosphatase 1D (Homo sapiens) (O15297 whole entry, looked up): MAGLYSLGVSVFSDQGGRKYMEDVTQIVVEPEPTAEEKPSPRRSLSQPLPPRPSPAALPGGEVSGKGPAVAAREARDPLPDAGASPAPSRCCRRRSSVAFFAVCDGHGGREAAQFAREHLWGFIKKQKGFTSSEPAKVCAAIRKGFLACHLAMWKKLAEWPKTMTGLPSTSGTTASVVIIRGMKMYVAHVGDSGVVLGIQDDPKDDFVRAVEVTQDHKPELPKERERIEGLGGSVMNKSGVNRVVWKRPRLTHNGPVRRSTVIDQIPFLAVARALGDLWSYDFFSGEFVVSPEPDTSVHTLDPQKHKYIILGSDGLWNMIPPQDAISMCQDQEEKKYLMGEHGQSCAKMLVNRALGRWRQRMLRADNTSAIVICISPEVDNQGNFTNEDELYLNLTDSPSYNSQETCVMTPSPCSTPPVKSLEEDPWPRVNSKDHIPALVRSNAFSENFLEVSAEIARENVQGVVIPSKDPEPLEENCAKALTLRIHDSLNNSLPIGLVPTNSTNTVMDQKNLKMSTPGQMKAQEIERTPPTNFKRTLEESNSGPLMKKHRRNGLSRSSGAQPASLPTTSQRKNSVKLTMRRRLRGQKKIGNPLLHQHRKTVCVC
Sequence of Single-stranded DNA cytosine deaminase (Homo sapiens) (Q9GZX7 whole entry, looked up): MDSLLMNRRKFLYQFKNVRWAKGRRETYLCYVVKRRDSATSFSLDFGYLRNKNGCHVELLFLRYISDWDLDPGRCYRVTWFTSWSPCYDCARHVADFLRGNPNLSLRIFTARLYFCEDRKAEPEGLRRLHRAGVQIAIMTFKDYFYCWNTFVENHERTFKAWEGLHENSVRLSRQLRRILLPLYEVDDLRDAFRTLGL

CN1CCC(N(Cc2ccccc2)c2ccccc2)CC1
inactive: [1] | [2]

CN1C(=O)CN=C(c2ccccc2)c2cc([N+](=O)[O-])ccc21
inactive: [1] | [2]

CCc1cc(OC)c(C[C@H](C)N)cc1OC
inactive: [1] | [2]

CC(CC(C(N)=O)(c1ccccc1)c1ccccc1)N(C)C (stereo not given)
not listed: [7] | [8]
inactive: all other assays above

CNC(C)Cc1ccc2c(c1)OCO2 (stereo not given)
inactive: [1] | [2]

C[C@H](CN1CCOCC1)C(C(=O)N1CCCC1)(c1ccccc1)c1ccccc1
inactive: [1] | [2]

C[N+]1(C)[C@@H]2CC[C@H]1CC(OC(=O)C(CO)c1ccccc1)C2 (stereo not given in full)
not listed: [7] | [8]
inactive: all other assays above

NC(=O)CN1CCCC1=O
not listed: [3]
inactive: all other assays above

CN(C)CCc1c[nH]c2ccc(O)cc12
inactive: [1] | [2]

CNC(=O)Oc1cccc2ccccc12
not listed: [7] | [8]
inactive: all other assays above

COc1ccc2c3c1O[C@H]1[C@@H](O)C=C[C@H]4[C@@H](C2)N(C)CC[C@@]341
inactive: [1] | [2]

NC1(c2ccccc2)CCCCC1
inactive: [1] | [2]

COP(=S)(OC)Oc1ccc(S(N)(=O)=O)cc1
not listed: [7] | [8]
inactive: all other assays above

NCc1cccnc1
inactive: [1] | [2]

CC1COC2(c3ccccc3Cl)c3cc(Cl)ccc3NC(=O)CN12 (stereo not given)
not listed: [7] | [8]
inactive: all other assays above
